# In the library only some 18% were active in any assay of this set; here they are far more common.
# Six1-Eya2 blk: Six1/Eya2 interaction inhibition. AlphaScreen GST-Six1/His-Eya2 binding, biochemical; hits give low values. activity change, % (concentration not given with the values). 360,000 tested, 0.56% active. AID 651725; in the data active = activity change below about -65%; inconclusive = mostly about -30% to -63%
# Target sequence (O00167 whole entry, looked up): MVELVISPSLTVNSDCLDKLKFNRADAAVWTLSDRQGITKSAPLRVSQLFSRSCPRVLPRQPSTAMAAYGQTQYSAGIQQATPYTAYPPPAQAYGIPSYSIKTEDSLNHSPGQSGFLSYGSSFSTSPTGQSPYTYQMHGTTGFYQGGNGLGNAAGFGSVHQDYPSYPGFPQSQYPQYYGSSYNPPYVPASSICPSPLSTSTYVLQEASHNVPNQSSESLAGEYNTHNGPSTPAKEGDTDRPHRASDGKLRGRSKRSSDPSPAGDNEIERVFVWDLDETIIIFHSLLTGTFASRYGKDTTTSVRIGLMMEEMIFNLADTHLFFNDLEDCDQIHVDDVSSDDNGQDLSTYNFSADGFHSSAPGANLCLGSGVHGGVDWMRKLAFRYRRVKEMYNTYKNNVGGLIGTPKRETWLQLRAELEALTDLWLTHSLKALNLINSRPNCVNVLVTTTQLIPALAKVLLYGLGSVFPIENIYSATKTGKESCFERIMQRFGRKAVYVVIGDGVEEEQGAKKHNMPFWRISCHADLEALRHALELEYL
# Target sequence (Q15475 whole entry, looked up): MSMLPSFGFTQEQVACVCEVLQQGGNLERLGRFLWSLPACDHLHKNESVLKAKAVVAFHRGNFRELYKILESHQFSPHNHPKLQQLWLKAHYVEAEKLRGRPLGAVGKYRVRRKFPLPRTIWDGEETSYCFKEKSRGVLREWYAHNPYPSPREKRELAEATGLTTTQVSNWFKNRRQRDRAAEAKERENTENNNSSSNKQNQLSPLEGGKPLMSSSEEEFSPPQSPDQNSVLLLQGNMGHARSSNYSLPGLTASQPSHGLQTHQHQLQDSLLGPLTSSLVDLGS
#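 AlphaScreen luminescence read after one hour at 37 °C in darkness. Pin-transferred compounds met GST-Six1 and His-Eya2 protein (5X stock 250 nM/500 nM) plus glutathione donor and Ni-chelate acceptor beads (5X, 50 ug/mL).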
# IL-1B inflam inh: blocks inflammasome-driven IL-1 beta release. activity change, % at 57.5 µM. 360,000 tested, 4.7% active. THP-1 LPS/ATP IL-1B secretion, AlphaLISA, 16 h; hits give low values; in the data active = activity change below about -50%; inconclusive = mostly about -30% to -49%
#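 THP-1 cells pretreated 1 hr with compounds (up to 57.5 uM final), then stimulated with LPS (250 ng/mL final) plus ATP (1.25 mM final); secreted IL-1B measured by AlphaLISA after 16 hr, decreased signal indicating inhibition.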
# TDP1 cell noCPT: qHTS for Inhibitors of human tyrosyl-DNA phosphodiesterase 1 (TDP1): qHTS in cells in absence of CPT. Potency, µM (titrated, usually from 46.2 µM), for inactives: at the top dose activity change, negative = growth inhibition, hits mostly inhibitors. AID 686978, 2013. 420,000 tested, 15% active. DT40 Tdp1-/- hTDP1 cells, no CPT, ATP luminescence, 48 h; note: potency is the fitted concentration of half-maximal effect; nearly all actives have a fitted effect of over 55% in size
#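 Readout: luminescence from CellTiter-Glo after 30 min in the dark at RT. Cells: DT40 Tdp1-/- with stable hTDP1, 400/well. Exposure: compounds alone, ≥48 hr, 37 °C.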
# TDP1 inh: inhibitors of human tyrosyl-DNA phosphodiesterase TDP1. Q9NUW8. recombinant TDP1, AlphaScreen DNA substrate cleavage. Potency, µM (series often up to 130 µM), for inactives: at the top dose activity change, negative = inhibition, most hits filed as inhibitors. 350,000 tested, 0.28% active. AID 485290; note: potency is the fitted concentration of half-maximal effect; nearly all actives have a fitted effect of over 40% in size
#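 Compounds were preincubated with Tdp1 (1 nM final) for 15 min at room temperature before substrate (15 nM final) started a 5 min reaction; beads (10 ug/ml final) were then added for 10 min before AlphaScreen detection.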
# CtBP-E1A blk: CtBP/E1A binding inhibition; AlphaScreen GST-E1A/His-CtBP binding, 1536-well; hits give low values; activity change, % (no concentration beside the values); 340,000 tested, 0.49% active; in the data active = activity change below about -65%; inconclusive = mostly about -30% to -63%
#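 Protein mix (5X: 125 nM each GST-E1A, His-CtBP) was incubated with pinned compound 2 h at 37 deg C in dark, in 50 mM Tris pH 8.0 buffer with 300 mM NaCl. Glutathione donor and nickel acceptor beads followed; AlphaScreen signal read after 1 h.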
# TDP1 cell CPT: growth inhibition of DT40 Tdp1-/-;hTDP1 cells with camptothecin (screen for TDP1 inhibitors). chicken DT40 Tdp1-/-;hTDP1 cells + 20 nM CPT, ATP luminescence, 48 h. Potency, µM (series often up to 46.2 µM), without a hit: at the highest dose activity change, negative = growth inhibition, usual class: inhibitors. 420,000 tested, 12% active; note: potency is the fitted concentration of half-maximal effect; nearly all actives have a fitted effect of over 55% in size
#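 Chicken DT40 Tdp1-/- cells complemented with human TDP1, 400 cells/well, exposed to compounds plus 20 nM camptothecin for at least 48 h at 37 C; viability read as ATP content by CellTiter-Glo luminescence.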
# An asterisk follows results filed as active; ? = inconclusive; / = no result given; [ ] = remark or other dose. Unless noted, calls come from the whole dose curve; as a rule, active = well fitted curve in the direction sought with a large enough effect; inconclusive = small, poorly fitted or top-dose-only effect, or another doubt; inactive = no such curve, though single readings can be large; an effect the other way counts as inactive or inconclusive. % is set by controls: 0 for no effect and ±100 for the full control effect.
SMILES,Six1-Eya2 blk,IL-1B inflam inh,TDP1 cell noCPT,TDP1 inh,CtBP-E1A blk,TDP1 cell CPT
C[C@H](O)[C@@H]1C(=O)N2CCc3c([nH]c4ccccc34)[C@@H]2C[C@@H]1N(C)Cc1ccc(Cl)cc1,-11.7,-25.0,29.1µM*,/,-12.2,?
O=C(Nc1ccc(F)c(Cl)c1)C1CCCN(c2ncnc3onc(-c4ccc(F)cc4)c23)C1 (configuration not stated),/,/,14.6µM*,5.3%,/,-80.2%
CCc1cccc(CC)c1NC(=O)CCS(=O)(=O)c1ccc(Br)cc1,/,/,?,-1.1%,/,?
Cn1cc(S(=O)(=O)c2ccccc2)c(=O)c2cc(F)c(N3CCCC3)cc21,/,/,-20.8%,2.5%,/,-17.0%
CCCCCCN1C[C@@H](O)[C@H](n2cc(C3CC3)nn2)C[C@@H]1c1ccc(OC)cc1,-0.4,16.0,?,/,0.9,?
CC1(OC(=O)CCc2ccccc2)C(=O)C=C2C=C(c3ccsc3)OC=C2C1=O (configuration not stated),/,/,/,0.0%,/,/
Cc1cc(O)c(C(C)C)cc1NC(=S)Nc1cc(C(C)C)c(O)cc1C,-12.7,-55.0*,?,/,0.0,?
Oc1ccc(/C=N/Nc2nc(-c3ccc(Cl)cc3)cc(C(F)(F)F)n2)cc1,-20.5,-99.1*,?,8.1%,-3.0,?
CC(C)(C=O)Cc1cc(C(C)(C)C)c(O)c(C(C)(C)C)c1,8.3,15.9,?,-4.1%[56.1 µM],11.4,?
Cc1nc(SCC(=O)NCc2ccco2)nc(C)c1C,-4.8,13.9,6.8%,-4.2%,11.5,7.5%
COCCCNc1ncnc2ccc(C)cc12,2.1,26.0,18.4µM*,1.7%,-3.0,16.4µM*
O=C(C1CCN(Cc2ccc(F)cc2)CC1)N1CCN(C/C=C/c2ccccc2)CC1,8.7,-24.6,?,0.0%,11.5,?
O=C(NNC(=O)c1ccccc1Br)c1ccccc1Cl,2.9,-6.1,-12.4%,3.8%,-23.9,0.2%
COc1ccc2[nH]cc(CCNc3cc(-c4ccc5c(c4)OCO5)ncn3)c2c1,/,/,20.6µM*,/,/,?
CC(C)NC(=O)NC(=O)COC(=O)c1ncc(Cl)c(Cl)c1Cl,2.9,-62.9*,-6.5%,0.0%,-22.4,-5.4%
CC1Cc2ccccc2N1C1=CC(=O)CCC1 (configuration not stated),6.0,84.7,5.8µM*,0.0%,-5.2,7.31µM*
COc1ccc(NC(=O)C(=O)NCCN2CCN(C(=O)c3ccc(C(C)(C)C)cc3)CC2)cc1,2.9,18.4,16.4µM*,/,-5.5,16.4µM*
C=C1C(=O)C=C2CN(C(=O)c3ccccc3)[C@@](Cc3ccc(F)cc3)(C(=O)OC)[C@@H]12,3.9,-103.3*,0.0517µM*,3.9%,0.3,0.164µM*
Oc1ccc(Cn2ccnc2)c2cccnc12,-82.8*,161.3,?,10.3%,-95.1*,12.6%
Cc1cc(OCc2cc(C(=O)NC(C)c3c(C)nn(C)c3C)no2)cc(C)c1Cl (configuration not stated),-1.6,-28.5,?,2.5%,0.1,?
Cn1c(=O)c(C(=O)NNC(=O)c2ccccc2Br)c(O)c2ccccc21,-65.8*,-6.6,?,-3.6%,?,?
CC(=O)c1c(O)c2ccccc2n(C)c1=O,4.0,28.5,-8.8%,-2.7%,3.5,4.1%
O=C(CCCCCBr)N1CCC(CC2CC(c3cccc(Br)c3)=NO2)(C(=O)NCC2CCCCC2)CC1 (configuration not stated),-5.7,?,20.6µM*,/,-0.9,?
CC(Nc1nc(-c2ccc(F)cc2)cs1)c1nc2cc(Cl)c(Cl)cc2n1CCCO (configuration not stated),11.9,-24.0,?,/,0.0,?
CC(C)c1ccc(CNc2ccc(N3CCOCC3)cc2)cc1,-71.8*,?,?,15.5%,-67.1*,-27.2%

# Assay outcomes from PubChem.
